Test results taken from PubChem BioAssay (NCI).
This is part of a sample that, as a whole, favours compounds with a hit. Of some 83,000 tested, about 20% had one in any assay.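 A percent growth of 40 corresponds to 60% growth inhibition; 0 means no net growth; -100 means all cells died. Active threshold: below 10.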 A number with no mark means an inactive call. Calls of active or inactive are those of the source.

How the values were obtained:
Experiment in all cases: NCI-60 one-dose screen, 48 h (100 = growth as untreated, 0 = no growth, -100 = all killed)
Settings in all cases: 10 µM unless noted
BT-549 breast = test system: BT-549 breast
MDA-MB-435 melanoma = test system: MDA-MB-435 melanoma
MCF7 breast = test system: MCF7 breast
HCT-116 colon = test system: HCT-116 colon
HCC-2998 colon = test system: HCC-2998 colon
KM12 colon = test system: KM12 colon
SW-620 colon = test system: SW-620 colon

Row | SMILES | growth (BT-549 breast) | growth (MDA-MB-435 melanoma) | growth (MCF7 breast) | growth (HCT-116 colon) | growth (HCC-2998 colon) | growth (KM12 colon) | growth (SW-620 colon)
1 | O=C(CSc1nnc(-c2ccc3nc(-c4ccc(Cl)cc4)[nH]c3c2)o1)Nc1ccc(C(=O)/C=C/c2ccc(Cl)cc2)cc1 | 99.6% | 99.9% | 55.2% | 77.8% | 116% | 99.3% | 
2 | CC(C)(O)c1cncc(-c2ccc3ncnc(N4CCc5cc(F)c(Cl)cc54)c3c2)c1 | -7.34% (active) | 17.1% | 10.8% | 30.1% | 34.2% | 35.1% | 
3 | COc1cc(N=Cc2sc(Nc3nccs3)nc2O)cc(OC)c1OC | 93.6% | 87.9% | 71.5% | 94.2% | 111% | 89.9% | 
4 | CCOC(=O)c1c(Nc2ccccc2)nn2c(-c3ccco3)c(C#N)cnc12 | 83.1% | 93% |  | 92.5% | 112% | 98.6% | 
5 | CCN1C(=S)N(c2ccccc2)C2NC(=O)N(/N=C/C=C/c3ccccc3OC)C21 (configuration not stated) | 94.5% | 52.6% | 62.9% |  | 130% | 88.3% | 
6 | CC1=C(C)C(=O)C(Nc2ccccc2)=C(Cl)C1=O | 114% | 102% |  |  |  | 78.3% | 96.5%
7 | COc1ccc(/C=N/NC(=O)c2[nH]c3ccc(Br)cc3c2-c2ccccc2)o1 | -15.5% (active) | -16.9% (active) | 9.83% (active) |  | 21.3% | 6.83% (active) | 
8 | COc1ccc([C@@H]2c3[nH]c4ccccc4c3CC3C(=O)N(C4CCN(Cc5c(F)cccc5F)CC4)CC(=O)N32)c(OC)c1 (some centres not stated) | 30.4% [5.26 µM] | 60% [5.26 µM] |  | -15.2% [5.26 µM] (active) |  | 58.1% [5.26 µM] | 
9 | Cc1cccc2sc(/N=C(\N)C(Cl)(Cl)Cl)nc12 | 117% | 103% | 85% | 101% | 111% | 97.5% | 
10 | Nc1cc(-c2c[nH]c3ccc(F)cc23)nc2cc(-c3c[nH]c4ccc(F)cc34)nn12 | 103% | 64.2% | 37% |  | 72.5% | 40.6% | 
11 | C/C(=N\NC(N)=O)c1c(O)sc(=O)[nH]c1=O | 95.3% | 104% | 93.4% | 91% | 110% | 100% | 
12 | N#Cc1ccc(C(=O)CSc2nc(Nc3ccc(S(N)(=O)=O)cc3)c3ccccc3n2)cc1 | 111% | 108% | 98.6% | 100% | 119% | 107% | 
13 | CCOC(=O)c1c(Nc2ccccc2)nn2c(N)c(C#N)c(-c3ccc(OC)cc3)nc12 | 52.6% | 79% | 70.3% | 77.8% | 92.5% | 83% | 
14 | COc1cc(-c2ccc3ncnc(NC(C)c4ccccc4)c3c2)cnc1OC (configuration not stated) | 32.6% | 69.6% | 23.7% | 76.8% | 69.8% | 75.3% | 
15 | N#Cc1nc(-c2ccccc2)oc1S(N)(=O)=O | 67.6% | 42.5% |  | 46.8% | 110% | 83.9% | 
16 | C#Cc1nc(C2=C(C)C(OC(C)=O)/C(=N/OC(C)=O)C2)cs1 (configuration not stated) | -74.3% (active) | 88.9% |  | 19.9% | 105% | -19.7% (active) | 
17 | COc1cccc(-c2nn(-c3ccccc3)cc2-c2ccnc(N3CCN(C(=O)Nc4ccc(F)cc4)CC3)c2)c1 | 45.8% | 49.9% | 57.7% | 54.9% | 95.4% |  | 
18 | COc1ccc(C(=O)c2cc(C(=O)/C=C/c3c(Cl)cccc3Cl)c3cc(C)ccn23)cc1 | 119% | 99.6% | 98% | 99.8% |  | 100% | 
19 | O=C(N/N=C/c1ccc(Br)s1)c1[nH]c2ccc(Br)cc2c1-c1ccccc1 | -11.8% (active) | -5.5% (active) |  | -14.2% (active) | 20.5% | 8.2% (active) | 
20 | CS(=O)(=O)c1ccc(-c2nc3ccccn3c2-c2nc3ccc([N+](=O)[O-])cc3[nH]2)cc1 | 122% | 94.5% | 85.2% | 97% | 105% | 93.8% | 
21 | COc1ccc(/C=C/C(=O)c2ccc(NC(=O)CSc3nnc(-c4ccc5nc(-c6ccc(Cl)cc6)[nH]c5c4)o3)cc2)cc1 | 85% | 98.1% |  | 93.4% | 118% | 99.7% | 

Row | SMILES | growth (BT-549 breast) | growth (MDA-MB-435 melanoma) | growth (MCF7 breast) | growth (HCT-116 colon) | growth (HCC-2998 colon) | growth (KM12 colon) | growth (SW-620 colon)
22 | O=C(CCCN1C(=O)/C(=C/c2ccccc2F)SC1=S)N1CCOCC1 | 114% | 82.7% | 56.9% | 88.7% | 119% | 85.4% | 
23 | CCOC(=O)c1c(Nc2ccccc2)nn2c(N)c(C#N)c(-c3ccc(Cl)cc3)nc12 | 96.7% | 70.3% | 65.2% | 59.9% | 83.5% | 64.1% | 
24 | N#Cc1nc(-c2ccccc2)oc1N1CCC(CO)C1 (configuration not stated) | 95.3% | 95.7% | 49.8% | 107% | 115% | 101% | 
25 | Nc1c(C(=O)Nc2ccc(Cl)cc2)sc2nc(-c3cnccn3)cc(-c3cccs3)c12 | 65.3% | 77.5% | 55.3% | 41.6% | 104% | 80.2% | 
26 | CS(=O)(=O)Nc1ccc(-c2nn(-c3ccc(S(C)(=O)=O)cc3)cc2/C=C/C(=O)c2ccc(NC(=O)CO[N+](=O)[O-])cc2)cc1 | 98.7% | 106% | 94.5% | 103% | 101% | 106% | 
27 | CN(C)S(=O)(=O)c1oc(-c2ccccc2)nc1C#N | 64.4% | 78.9% | 39.4% | 61.3% | 108% | 92.9% | 
28 | O=C(CSc1nc2sc3c(c2c(=O)n1-c1ccc(Cl)cc1)CCCC3)NNC(=O)Nc1cccc(C(F)(F)F)c1 | 54% | 24.5% | 16.7% | 5.54% (active) | 38.9% | 11% | 
29 | CCOC(=O)c1sc(N)c(C(=O)OCC)c1C | 59.9% | 81.2% | 57.9% |  |  | 69.1% | 
30 | CC(=O)Oc1ccccc1C(=O)Nc1ccc(C(=O)/C=C/c2cccs2)cc1 | 99.2% | 97.8% |  | 108% | 109% | 102% | 
31 | NC(=O)c1c(NC(=O)c2ccc(C3CCCCC3)cc2)sc2c1CCC(=O)C2 | -2.9% (active) | 11.9% | 10.9% | 7.94% (active) |  | 15.8% | 
32 | Fc1ccc(-c2cc3nc(C(Cl)Cl)nc(-c4ccccc4)n3n2)cc1 | 46.5% | 6.42% (active) |  | -54.7% (active) | -47.1% (active) | -37.7% (active) | 
33 | Cc1ccccc1NC(=O)/C=C/c1ccc(OCCOc2ccc3c(C)cc(=O)oc3c2)cc1 | 87.8% |  | 85.7% | 97.7% | 114% |  | 98.6%
34 | N#Cc1c(-c2ccc(F)cc2)nc2c(C#N)c(Nc3ccccc3)nn2c1N | 109% | 95.5% | 91.7% | 105% | 109% | 97.9% | 
35 | O=C1C2=C(C(=O)c3c(O)cccc31)C(c1ccco1)c1sc(=O)[nH]c1S2 (configuration not stated) | -96.8% (active) |  | -14.2% (active) | -2.88% (active) | 4.16% (active) |  | 13%
36 | CN(C)c1ccc(/C=C2\Cc3c(F)ccc(Br)c3C2=O)cc1 | 117% |  | 39.8% | 98.5% | 104% | 93.1% | 89.9%
37 | c1ccc2c(NCCCn3ccnc3)c3oc4ccccc4c3nc2c1 | 21.6% |  | -11.4% (active) |  | 0.465% (active) | 7.47% (active) | -16.9% (active)
38 | Cc1nc(-c2cc3ccccc3oc2=O)ccc1C(=O)/C=C/c1ccccn1 | 82.5% |  | 8.39% (active) | -21% (active) | 66.6% | 6.06% (active) | 1.33% (active)
39 | CC(C)(C)Nc1nc2c(OCCc3ccccc3)cccn2c1-c1cccc(F)c1 | 11.8% |  | -13.4% (active) | -32.8% (active) | 4.84% (active) | 4.77% (active) | 9.7% (active)
40 | CNC(=O)c1cc(-c2ccc(NC(=O)Nc3ccc(N4CCN(C)CC4)c(C(F)(F)F)c3)cc2)nc2cccnc12 | -81.4% (active) |  | -100% (active) | -98.4% (active) | -94.9% (active) |  | -81.2% (active)
41 | O=C(CCN1C(=O)/C(=C/c2ccccc2)SC1=S)N1CCOCC1 | 104% |  | 40.9% | 89.6% | 112% | 84.3% | 79%
42 | CC(=O)c1ccc(Nc2nc(SC(C)C)nc(-c3ccccc3)c2C#N)cc1 | 118% |  |  | 97.5% | 123% |  | 98.6%
